“And” between values parts separate entries of the source, which are not always exact repeats. Identical values can stand only once. The panel holds about 83,000 compounds, 20% with a hit somewhere; the sample as a whole holds those more often.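 Each cell line was grown in a 96-well plate and treated with one concentration of compound for 48 hours. Values below 10 were considered active.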 Unmarked numbers belong to inactive results. The source made the active and inactive calls.

The assay relates to HCT-116 colon. Description: NCI-60 one-dose screen, 48 h (100 = growth as untreated, 0 = no growth, -100 = all killed). The settings on record: 10 µM unless noted.
As for `CN1CCN(Cc2ccc(NC(=O)c3cccc(C#Cc4c(N)ncc5ccc(F)cc45)c3)cc2C(F)(F)F)CC1`, the growth is -93.1% (active).
In the case of `O=S(=O)(Nc1cc(Sc2cccc3cccnc23)c(O)c2ccccc12)c1ccc(F)cc1` it was -88.5% (active); in that of `CCOC(=O)c1cc2c(n1Cc1cc(OC)cc(OC)c1Br)-c1nc(NC(C)=O)sc1CCC2`, 78.2%; in that of `C#Cc1cc(C(=O)Nc2ccc(CN3CCN(C)CC3)c(C(F)(F)F)c2)ccc1C`, 47.8%.
In the case of `O=c1cc(N/N=C/c2ccc(F)cc2)c2cc(Cl)ccc2[nH]1` it was 84.1%; in that of `COc1ccc(Nc2nn3c(SCC(=O)c4ccc(C)cc4)nnc3s2)cc1`, 106%; in that of `Nc1ccccc1SC(CC(=O)c1ccccc1)c1ccc([N+](=O)[O-])cc1` (stereo unspecified), -87.1% (active) and -80.5% (active).
In the case of `O=C1/C(=C/c2ccc(-c3cccc(C(F)(F)F)c3)o2)SC(=S)N1CCc1ccc(O)cc1` it was 76%.
For the compound `COc1cc2c(cc1OCCCOC1=C=C=C(c3ccc4c(c3)c3cc(-c5ccc(OCCCOc6cc7c(cc6OC)C(=O)N6CCC[C@H]6C=N7)cc5)ccc3n4S(=O)(=O)c3ccc(C)cc3)C=C1)N=C[C@@H]1CCCN1C2=O`, the growth is 136% and 11.4%.
Under `CN1CCN(Cc2ccc(NC(=O)c3nc4ccc5[nH]ncc5c4c4c3CCCC4)cc2C(F)(F)F)CC1` stands -90.4% (active).
In the case of `CCOC(=O)n1cc(-c2nonc2-c2cn(C)c3ccc(OC)cc23)c2cc(F)ccc21` it was 77.3%.

Source of the values: PubChem BioAssay (NCI).
